Source: PubChem BioAssay
Calls of active or inactive are those of the source. Unless noted, no rule for the calls is given here.

What was measured:
[1] = A549 cell viability effects, profiling panel, calcein-AM fluorescence, 48 h, basal (AID 1162); details: higher = more signal; also: test concentration not given here
[2] = adipocyte viability effects, profiling panel, cell-based, 3T3-L1 adipocytes, calcein-AM fluorescence, 48 h, basal (AID 1163); details: 3T3-L1 adipocytes viability, higher = more signal; also: test concentration not given here
[3] = HepG2 cell viability effects, profiling panel, calcein-AM fluorescence, 48 h, basal (AID 1164); details: higher = more signal; also: test concentration not given here
[4] = MM1S cell viability effects, profiling panel, calcein-AM fluorescence, 48 h, basal (AID 1165); details: higher = more signal;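 also: viability of MM1S multiple myeloma cells under basal unstimulated conditions; test concentration not given here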
[5] = basal RPMI8226 viability, no added stimulus, profiling panel, cell-based, calcein-AM fluorescence, 48 h, PK04 Diversity Set (AID 1166); details: RPMI8226 myeloma viability, higher = more signal;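 also: cells grown under basal conditions without added stimulus; test concentration not given here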
[6] = basal HepG2 mitochondrial membrane potential changes, profiling panel, cell-based, JC-1 fluorescence, 24 h, 100 nL compound (AID 1167); details: higher = more signal; also: test concentration not given here
[7] = basal 3T3-L1 adipocyte mitochondrial potential changes, profiling panel, cell-based, JC-1 fluorescence, 3T3-L1 adipocytes, 24 h, 100 nL compound (AID 1168); details: JC-1 mitochondrial fluorescence, higher = more signal, called active from +8 up or from −8 down; also: test concentration not given here
[8] = basal RPMI8226 mitochondrial membrane potential changes, profiling panel, cell-based, JC-1 fluorescence, 24 h, 100 nL compound (AID 1169); details: RPMI8226 myeloma, JC-1 mitochondrial potential fluorescence, higher = more signal; also: test concentration not given here
[9] = basal MM1S mitochondrial membrane potential changes, profiling panel, cell-based, JC-1 fluorescence, 24 h, 100 nL compound (AID 1170); details: higher = more signal; also: test concentration not given here
[10] = A549 lung cancer cell viability effects, profiling panel, resazurin fluorescence, 24 h, PK04 Diversity Set (AID 1171); details: higher = more signal, called active from +8 up or from −8 down; also: test concentration not given here
[11] = HepG2 liver cancer cell viability effects, profiling panel, resazurin fluorescence, 24 h, PK04 Diversity Set (AID 1172); details: higher = more signal; also: test concentration not given here
[12] = basal S. cerevisiae growth modulation, no modifier, primary screen, OD600, strain BY4716, 24 h, basal condition (AID 1173); details: OD600, 24 h, higher = more signal, called active from +8 up or from −8 down
[13] = MM1S myeloma cell viability, profiling panel, resazurin fluorescence, basal, 24 h, PK04 Diversity Set (AID 1174); details: higher = more signal, called active from +8 up or from −8 down;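 also: MM1S multiple myeloma cell line; test concentration not given here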
[14] = target: Dihydroorotate dehydrogenase (quinone), mitochondrial (Plasmodium falciparum (isolate 3D7)) (UniProt Q08210); experiment: PfDHODH enzyme inhibitors, primary screen, biochemical, C-terminal His tag, absorbance 600 nm (AID 1175); details: DCIP absorbance 600 nm, higher = more signal, called active from +8 up or from −8 down;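 also: recombinant parasite enzyme with a five histidine tag at its C terminus; test concentration not given here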
Sequence of Dihydroorotate dehydrogenase (quinone), mitochondrial (Plasmodium falciparum (isolate 3D7)) (Q08210 whole entry, looked up): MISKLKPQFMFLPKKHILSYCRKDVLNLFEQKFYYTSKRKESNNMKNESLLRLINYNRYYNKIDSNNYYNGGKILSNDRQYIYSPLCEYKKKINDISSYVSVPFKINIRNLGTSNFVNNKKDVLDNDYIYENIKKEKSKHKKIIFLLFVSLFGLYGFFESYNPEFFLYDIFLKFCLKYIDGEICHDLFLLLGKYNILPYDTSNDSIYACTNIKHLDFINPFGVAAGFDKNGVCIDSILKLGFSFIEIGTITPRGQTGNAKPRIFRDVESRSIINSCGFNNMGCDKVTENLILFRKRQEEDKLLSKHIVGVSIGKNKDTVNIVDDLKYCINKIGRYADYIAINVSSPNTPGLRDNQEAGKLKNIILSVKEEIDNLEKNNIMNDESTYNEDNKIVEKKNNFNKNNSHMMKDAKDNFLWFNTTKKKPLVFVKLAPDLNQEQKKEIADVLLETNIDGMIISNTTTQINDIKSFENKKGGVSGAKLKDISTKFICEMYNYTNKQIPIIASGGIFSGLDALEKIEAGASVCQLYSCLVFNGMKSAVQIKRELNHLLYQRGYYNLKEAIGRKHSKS

[15] = P. aeruginosa biofilm formation inhibitors, primary screen, strain PAO1, LB-PBS medium, absorbance 600 nm (AID 1176); also: test concentration not given here; details: P. aeruginosa PAO1 growth/biofilm, A600, 12 h; higher = more signal
[16] = S. cerevisiae RM11-1a growth modifiers, primary screen, strain RM11-1a, OD600, basal, 24 h (AID 1177); details: OD600, 24 h, higher = more signal, called active from +8 up or from −8 down;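 also: cultures grown under basal conditions with no added stressor; test concentration not given here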
[17] = E. coli acrAB mutant growth effects, primary screen, E. coli filamentation inducers, strain DRC39, OD650, 24 h (AID 1178); details: higher = more signal, called active from +8 up or from −8 down;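 also: growth measured as culture turbidity by optical density at 650 nm; test concentration not given here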
[18] = E. coli acrAB mutant growth effects, primary screen, E. coli filamentation inducers, strain DRC39, OD650, 48 h (AID 1179);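 also: screen aims at cell division blockers that make cells filament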; details: E. coli DRC39 delta-acrAB growth, higher = more signal, called active from +8 up or from −8 down
[19] = RPMI8226 myeloma cell viability, profiling panel, resazurin fluorescence, basal, 24 h, PK04 Diversity Set (AID 1180); details: higher = more signal;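 also: RPMI8826 multiple myeloma cell line at 5000 cells per well; test concentration not given here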
[20] = target: E3 ubiquitin-protein ligase XIAP (Homo sapiens) (UniProt P98170); experiment: XIAP binders, primary screen, biophysical, small-molecule microarray, fluorescence 635 nm (AID 1181); details: small-molecule microarray binding, higher = more signal;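 also: score merges 667 nm emission and signal to noise over triplicate slides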
Sequence of E3 ubiquitin-protein ligase XIAP (Homo sapiens) (P98170 whole entry, looked up): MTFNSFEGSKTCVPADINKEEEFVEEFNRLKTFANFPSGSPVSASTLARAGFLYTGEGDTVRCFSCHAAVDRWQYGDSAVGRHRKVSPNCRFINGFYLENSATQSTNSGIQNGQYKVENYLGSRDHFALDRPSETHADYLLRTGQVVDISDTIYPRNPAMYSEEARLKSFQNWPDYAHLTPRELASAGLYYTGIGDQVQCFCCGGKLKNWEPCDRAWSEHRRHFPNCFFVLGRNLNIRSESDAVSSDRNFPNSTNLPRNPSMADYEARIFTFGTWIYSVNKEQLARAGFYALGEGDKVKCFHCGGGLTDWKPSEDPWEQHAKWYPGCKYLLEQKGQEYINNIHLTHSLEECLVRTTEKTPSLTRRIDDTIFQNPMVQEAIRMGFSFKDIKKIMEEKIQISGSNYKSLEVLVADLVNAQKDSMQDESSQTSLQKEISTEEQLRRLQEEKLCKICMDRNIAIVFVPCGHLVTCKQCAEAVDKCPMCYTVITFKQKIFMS

`COC(=O)CC=C[C@@H](C)[C@@H](C=NO[C@@H]1O[C@H](COC(C)=O)[C@@H](OC(C)=O)[C@H](OC(C)=O)[C@H]1OC(C)=O)OC` gave a z-score [1] of -0.999, a z-score [2] of -0.351 and a z-score [3] of 0.2. It also gave a z-score [4] of -0.171, a z-score [5] of 0.418 and a z-score [6] of -0.699. For the same compound, the z-score [7] was -1.19 (inactive), the z-score [8] was 0.128 and the z-score [9] was -0.0985. For the same compound, the z-score [10] was 1 (inactive), the z-score [11] was 0.992 and the z-score [12] was -0.298 (inactive). The z-score [13] was -0.205 (inactive), the composite z-score [14] was 0.159 (inactive) and the z-score [15] was 0.0738 (inactive). The z-score [16] was -0.0389 (inactive), the z-score [17] was -1.03 (inactive) and the z-score [18] was -0.932 (inactive). The z-score [19] was 0.672 and the composite z-score [20] was 0.127.

In the case of `CC(CCN1CCCCc2nc(C)c(C)cc21)=NOC[C@@H](O)COCc1ccco1`, the z-score [1] is reported as 0.224, the z-score [2] is reported as 0.0279 and the z-score [3] is reported as -0.437. For the same compound, the z-score [4] was 0.0805, the z-score [5] was -1.05 and the z-score [6] was -1.43. The z-score [7] was -1.47 (inactive), the z-score [8] was 0.854 and the z-score [9] was -0.797. For the same compound, the z-score [10] was -0.701 (inactive), the z-score [11] was -0.862 and the z-score [12] was -0.0954 (inactive). For the same compound, the z-score [13] was -0.399 (inactive), the composite z-score [14] was -0.441 (inactive) and the z-score [15] was -0.16 (inactive). For the same compound, the z-score [16] was 0.0681 (inactive), the z-score [17] was -0.0051 (inactive) and the z-score [18] was 0.562 (inactive). For the same compound, the z-score [19] was -0.688 and the composite z-score [20] was 0.0251.

`Cc1ccc(S(=O)(=O)NC(CCc2ccccc2)CC(=O)C(C)(C)C)cc1` (stereo not given) gave a z-score [1] of 0.0378, a z-score [2] of -0.795 and a z-score [3] of -0.869. It also gave a z-score [4] of 0.0642, a z-score [5] of -0.156 and a z-score [6] of -0.696. The z-score [7] was -0.255 (inactive), the z-score [8] was -0.201 and the z-score [9] was -0.236. For the same compound, the z-score [10] was 1.34 (inactive), the z-score [11] was 0.277 and the z-score [12] was -1 (inactive). For the same compound, the z-score [13] was -0.146 (inactive), the composite z-score [14] was 0.0379 (inactive) and the z-score [15] was 0.143 (inactive). The z-score [16] was 0.384 (inactive), the z-score [17] was 0.628 (inactive) and the z-score [18] was 0.274 (inactive). For the same compound, the z-score [19] was 0.159 and the composite z-score [20] was -0.195.

For `Cc1ccc(S(=O)(=O)OC[C@H]2CN3[C@H](c4ccc(Br)cc4)[C@@H](C)CC[C@H]3C(=O)O2)cc1`, the z-score [1] was 0.602, the z-score [2] was -0.744 and the z-score [3] was 0.62. The z-score [4] was -0.0638, the z-score [5] was -0.75 and the z-score [6] was 0.914. The z-score [7] was 0.555 (inactive), the z-score [8] was -0.103 and the z-score [9] was 0.222. For the same compound, the z-score [10] was 0.683 (inactive), the z-score [11] was 0.794 and the z-score [12] was -9.35 (active). The z-score [13] was 0.648 (inactive), the composite z-score [14] was -0.303 (inactive) and the z-score [15] was 1.29 (inactive). The z-score [16] was -1.42 (inactive), the z-score [17] was 1.31 (inactive) and the z-score [18] was 0.618 (inactive). The z-score [19] was 0.521 and the composite z-score [20] was 0.201.

`CO[C@H]1COC(=O)CCC[C@@H](C)[C@H](OC)COC(=O)[C@@H](C)NC(=O)CC=C[C@@H]1C` gave a z-score [1] of -0.682, a z-score [2] of 1.07 and a z-score [3] of -0.796. For the same compound, the z-score [4] was 0.0819, the z-score [5] was -1.04 and the z-score [6] was 1.95. For the same compound, the z-score [7] was 1.34 (inactive), the z-score [8] was 0.246 and the z-score [9] was -0.754. For the same compound, the z-score [10] was 1.02 (inactive), the z-score [11] was 0.0039 and the z-score [12] was 0.315 (inactive). The z-score [13] was 0.77 (inactive), the composite z-score [14] was -2.33 (inactive) and the z-score [15] was -1.46 (inactive). The z-score [16] was -1.07 (inactive), the z-score [17] was -1 (inactive) and the z-score [18] was -0.345 (inactive). The z-score [19] was 0.0228 and the composite z-score [20] was -0.138.

Work on `CC(C)CON=C1C[C@@H](O)[C@@H](O)[C@@H]2[C@@H]3C(=O)N(Cc4ccc5c(c4)OCO5)C(=O)[C@@H]3CC[C@H]12` yielded a z-score [1] of -0.223, a z-score [2] of -0.503 and a z-score [3] of -0.479. For the same compound, the z-score [4] was 0.119, the z-score [5] was -1.15 and the z-score [6] was 0.174. For the same compound, the z-score [7] was -0.589 (inactive), the z-score [8] was 0.704 and the z-score [9] was -0.146. The z-score [10] was 0.56 (inactive), the z-score [11] was 0.259 and the z-score [12] was 0.151 (inactive). For the same compound, the z-score [13] was -0.146 (inactive), the composite z-score [14] was 0.834 (inactive) and the z-score [15] was -0.626 (inactive). The z-score [16] was 0.812 (inactive), the z-score [17] was 0.0036 (inactive) and the z-score [18] was -0.0961 (inactive). It also gave a z-score [19] of -0.0651 and a composite z-score [20] of -0.184.

`O=C(NN=C1C[C@@H](O)[C@@H](O)[C@@H]2[C@@H]3C(=O)N(C[C@@H]4CCCO4)C(=O)[C@@H]3CC[C@H]12)OCc1ccccc1` gave a z-score [1] of -0.0032, a z-score [2] of -0.0428 and a z-score [3] of -0.718. For the same compound, the z-score [4] was 0.338, the z-score [5] was -0.0238 and the z-score [6] was -0.249. The z-score [7] was -0.0601 (inactive), the z-score [8] was 0.536 and the z-score [9] was -0.853. For the same compound, the z-score [10] was -0.714 (inactive), the z-score [11] was -0.136 and the z-score [12] was 0.267 (inactive). The z-score [13] was -0.239 (inactive), the composite z-score [14] was -0.02 (inactive) and the z-score [15] was -0.531 (inactive). The z-score [16] was -0.0555 (inactive), the z-score [17] was 0.593 (inactive) and the z-score [18] was 0.191 (inactive). The z-score [19] was 0.664 and the composite z-score [20] was 0.0451.

`CCOC(=O)[C@H](CC(C)C)NC(=O)CCC1CC(OC(=O)NCc2cccc3ccccc23)CC2(CCCC(COC(=O)NCCOC)O2)O1` (stereo not given in full) gave a z-score [1] of 2.3, a z-score [2] of 0.217 and a z-score [3] of 0.442. For the same compound, the z-score [4] was -0.441, the z-score [5] was 0.643 and the z-score [6] was 1.01. The z-score [7] was -0.356 (inactive), the z-score [8] was -0.198 and the z-score [9] was -0.834. For the same compound, the z-score [10] was 0.781 (inactive), the z-score [11] was -0.0621 and the z-score [12] was -2.14 (inactive). The z-score [13] was 1.35 (inactive), the composite z-score [14] was -0.531 (inactive) and the z-score [15] was 0.226 (inactive). The z-score [16] was -1.73 (inactive), the z-score [17] was 0.521 (inactive) and the z-score [18] was -0.0291 (inactive). The z-score [19] was 0.986 and the composite z-score [20] was 0.0589.

`CO[C@H]1COC(=O)[C@@H](C)COC(=O)[C@@H](OCc2ccccc2)C=C[C@@H]1C` showed a z-score [1] of -0.162, a z-score [2] of -0.197 and a z-score [3] of 0.373. The z-score [4] was -0.112, the z-score [5] was 0.473 and the z-score [6] was 0.485. The z-score [7] was 0.531 (inactive), the z-score [8] was 0.458 and the z-score [9] was 0.0911. For the same compound, the z-score [10] was 0.39 (inactive), the z-score [11] was 0.409 and the z-score [12] was -0.471 (inactive). The z-score [13] was 0.687 (inactive), the composite z-score [14] was 0.976 (inactive) and the z-score [15] was -0.601 (inactive). The z-score [16] was 1.14 (inactive), the z-score [17] was 0.334 (inactive) and the z-score [18] was -0.183 (inactive). It also gave a z-score [19] of 0.681 and a composite z-score [20] of 0.131.
